Source: PubChem BioAssay

Assay: HepG2 liver cancer cell viability effects, profiling panel, resazurin fluorescence, 24 h, PK04 Diversity Set (AID 1172); note: test concentration not given here
Conditions: higher = more signal
`NC(=O)[C@@]1(Cc2ccccc2)COC(c2ccc(OCCCO)cc2)=N1` showed a z-score of -0.101.
Compound `CCOC(=O)C[C@H]1[C@H](OC(=O)c2ccc(C(=O)c3ccccc3)cc2)[C@@H](NC(=O)c2ccc3ccccc3n2)c2cc(OCCCO)ccc2N1C(=O)Cc1ccc(OC)cc1` has a z-score of -0.0031.
Compound `COC(=O)[C@@H]1N=C(c2ccc(OCCCO)cc2)O[C@@H]1c1ccccc1` has a z-score of 1.64.
For `CCOc1cc(C(O)C2C=CC3C(=O)NC(=O)C3N2Nc2ccc(Cl)cc2Cl)ccc1O` (stereo not given), the z-score was -1.37.
With `CCOC(=O)C=Cc1cccc(C)c1O` the z-score was -0.156.
With `COC(=O)[C@@]1(Cc2ccc(OC)cc2)[C@H]2c3cc(C(=O)N4CCCC4)n(CCO)c3C[C@H]2CN1C(=O)c1ccccc1` the z-score was -1.39.
With `CC1=C2[C@@H](CCc3ccccc3)OB(O)C[C@@H]2[C@@H]2C(=O)N(Cc3ccccc3)C(=O)[C@@H]2C1` the z-score was -0.819.
With `C=CC[C@@H](OC(=O)Nc1ccc(SC)cc1)c1ccc(O)c(F)c1` the z-score was -0.227.
In the case of `COCCCNC(=O)[C@@]1(CCC(=O)OC(C)(C)C)N=C(c2ccc(OCCCO)cc2)O[C@H]1c1ccccc1N=[N+]=[N-]`, the z-score is reported as 1.6.
In the case of `CCOC(=O)C[C@H]1[C@H](OC(=O)c2cc3ccccc3oc2=O)[C@@H](NC(=O)CC(C)C)c2cc(OCCCO)ccc2N1C(=O)c1ccc2ccccc2n1`, the z-score is reported as -0.792.
Compound `Cc1ccc(C(C)CC(O)C2C=CC3C(=O)N(c4ccccc4)C(=O)C3N2Nc2ccccc2)o1` (stereo not given) has a z-score of -1.38.
Work on `CN(C)c1ccc(C(O)C2C=CC3C(=O)NC(=O)C3N2Nc2ccccn2)cc1` (stereo not given) yielded a z-score of -0.8.
`CCCCN1CC=CC23O[C@@H]4/C=C\CCCOC(=O)C4[C@H]2C(=O)N(CCO)[C@@H]3C1=O` (stereo not given in full) gave a z-score of -1.03.
In the case of `COc1ccc([Si](C)(C)[C@@H]2[C@@H](CCO)O[C@]3(C(=O)N(Cc4ccccc4)c4ccc(N5C(=O)c6cccc7cccc5c67)cc43)[C@H]2C)cc1`, the z-score is reported as -0.0019.
In the case of `Oc1ccc2cc[n+](Cc3cc4c(cc3Br)OCO4)cc2c1`, the z-score is reported as -0.269.
With `CCCNC(=O)[C@@H]1c2ccccc2C(=O)N(Cc2ccc(OC(F)(F)F)cc2)[C@H]1c1ccc(CO)cc1` the z-score was 0.266.
Compound `COCCOC(=O)N1C(=O)[C@@]2(c3cc(C#CC4=CCCCC4)ccc31)[C@H](c1ccccc1OCCO)N1[C@H](c3ccccc3)[C@H](c3ccccc3)OC(=O)[C@H]1[C@@H]2C(=O)NC[C@H](O)c1ccccc1` has a z-score of -1.14.
With `O=C1N(CCS(=O)(=O)c2ccccc2)c2ccccc2[C@H]2OC(c3ccc(OCCCO)cc3)=N[C@@]12Cc1ccccc1` the z-score was 0.676.
In the case of `[N-]=[N+]=Nc1ccccc1C[C@]1(C(=O)NCCN2CCOCC2)COC(c2ccc(OCCCO)cc2)=N1`, the z-score is reported as 1.14.
Compound `C=CC[C@@]1(C(=O)NCCCOC)N=C(c2ccc(OCCCO)cc2)O[C@@H]1c1ccccc1N=[N+]=[N-]` has a z-score of 1.06.
`COC(=O)C1=CC(CCCO)=CC(c2ccc(CN3CCCC3)cc2)N(Cc2cccc(OC(F)(F)F)c2)C=C1C(=O)OC` (stereo not given) showed a z-score of -0.721.
`CCCC=C(CCC)[C@@H](NC(=O)c1cccs1)c1ccc(C(=O)OC)cc1` gave a z-score of 0.756.
`CC1=C2[C@@H](CCc3ccccc3)OB(O)C[C@@H]2[C@@H]2C(=O)N(C)C(=O)[C@@H]2C1` gave a z-score of 0.157.
`COCCOC(=O)N1C(=O)[C@@]2(c3cc(C#CC4(O)CCCCCC4)ccc31)[C@H](c1ccc(O)cc1)N1[C@H](c3ccccc3)[C@H](c3ccccc3)OC(=O)[C@H]1[C@@H]2C(=O)N1CCN(c2ncccn2)CC1` showed a z-score of 0.0439.
With `COC(=O)[C@@]1(Cc2ccc(F)cc2)[C@H]2c3cc(C(=O)N(C)C)n(Cc4ccc(OC(F)(F)F)cc4)c3C[C@H]2CN1C(=O)c1ccccc1` the z-score was -0.674.
With `C=CCNC(=O)[C@H]1[C@@H]2C(=O)O[C@@H](c3ccccc3)[C@@H](c3ccccc3)N2[C@@H](c2ccccc2OCCO)[C@]12C(=O)N(C(=O)OCCOC)c1ccc(C#CC3(O)CCCCCC3)cc12` the z-score was -0.536.
Compound `C=C(COC)/C(=C/C[C@H](OC(=O)c1ccncc1)c1ccccc1OCCO)c1cc(C(=O)OC)ccc1OC` has a z-score of -0.418.
For `CC(C)c1ccc(NN2C(C(O)c3ccc(C#N)cc3)C=CC3C(=O)N(c4ccccc4)C(=O)C32)cc1` (stereo not given), the z-score was -2.
With `CC(C)NC(=O)[C@@]1(c2ccc([N+](=O)[O-])cc2)CC(=O)N(C2CCCCC2)[C@@H]1c1ccc(CO)cc1` the z-score was 1.2.
`CCOC(=O)C[C@H]1[C@H](OC(=O)Cc2ccc3c(c2)OCO3)[C@@H](NC(=O)c2ccc3ccccc3n2)c2cc(OCCCO)ccc2N1C(=O)c1ccccc1` showed a z-score of 0.374.
Compound `O=c1cccc(-c2ccc([N+](=O)[O-])cc2)o1` has a z-score of 0.269.
`CC(C)N1C(=O)C[C@@](C(=O)O)(c2ccc([N+](=O)[O-])cc2)[C@H]1c1ccc(CO)cc1` showed a z-score of -0.847.
Work on `CCCCCCCCCC(O)C1C=CC2C(=O)N(c3ccccc3)C(=O)C2N1Nc1cc(OC)c(OC)c(OC)c1` (stereo not given) yielded a z-score of -2.66.
`COC(=O)[C@@]1(Cc2ccc(OC)cc2)[C@H]2c3cc(C(=O)N(C)C)n(Cc4ccc(C)o4)c3C[C@H]2CN1C(=O)c1ccccc1` gave a z-score of -0.239.
`[N-]=[N+]=Nc1ccccc1C[C@]1(C(=O)NCC(O)CO)COC(c2ccc(OCCCO)cc2)=N1` (stereo not given in full) gave a z-score of 0.586.
